# Measured values reported in PMC7862700, “An all-to-all approach to the identification of sequence-specific readers for epigenetic DNA modifications on cytosine”.
# Tests used:
# Experiment in all cases: DAPPL (digital affinity profiling via proximity ligation, sequencing); 10 mM Tris-HCl pH 7.5, 50 mM NaCl, 1 mM DTT, 4% glycerol, room temperature, 30 min; GST-TFs on glutathione beads, 16-mer random dsDNA library, 0.1% formaldehyde crosslink after washing; high values mean tight binding
# Conditions in all cases: protein: recombinant; tags: N-terminal GST; dsDNA, one strand shown
# [1] = molecular target: T1, ELK1 (Homo sapiens, UniProt P19419 1-428)
# T1 sequence: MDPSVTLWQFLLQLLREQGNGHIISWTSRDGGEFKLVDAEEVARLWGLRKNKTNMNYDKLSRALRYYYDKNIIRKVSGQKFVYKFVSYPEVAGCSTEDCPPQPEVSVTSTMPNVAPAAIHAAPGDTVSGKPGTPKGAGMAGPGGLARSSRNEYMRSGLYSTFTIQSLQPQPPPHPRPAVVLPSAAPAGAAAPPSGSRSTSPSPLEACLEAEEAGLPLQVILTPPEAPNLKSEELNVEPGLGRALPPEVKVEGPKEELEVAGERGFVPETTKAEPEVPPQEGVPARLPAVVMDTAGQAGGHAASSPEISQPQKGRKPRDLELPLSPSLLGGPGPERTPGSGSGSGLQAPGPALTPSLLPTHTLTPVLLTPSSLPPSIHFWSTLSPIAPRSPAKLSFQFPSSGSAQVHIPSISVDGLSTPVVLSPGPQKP
# Procedure, shortened: (§1)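 Beads coated with glutathione captured GST-fused human transcription factors that had been expressed in yeast, and the factors were then given DNA barcodes and pooled with a tag-only sample. The pools were incubated with 200 nmole of a random double-stranded 16-mer DNA library in Tris/NaCl/DTT/glycerol buffer for 30 min at room temperature, washed, crosslinked with 0.1% formaldehyde and proximity-ligated with BsaI/T4 ligase at 37 °C for 1 h. PCR amplification and Illumina NextSeq500 sequencing came last. Binding signal is each hexamer's read frequency for a factor divided by its frequency for the tag-only sample.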
# [2] = molecular target: T2, GABPA (Homo sapiens, UniProt Q06546 1-454)
# T2 sequence: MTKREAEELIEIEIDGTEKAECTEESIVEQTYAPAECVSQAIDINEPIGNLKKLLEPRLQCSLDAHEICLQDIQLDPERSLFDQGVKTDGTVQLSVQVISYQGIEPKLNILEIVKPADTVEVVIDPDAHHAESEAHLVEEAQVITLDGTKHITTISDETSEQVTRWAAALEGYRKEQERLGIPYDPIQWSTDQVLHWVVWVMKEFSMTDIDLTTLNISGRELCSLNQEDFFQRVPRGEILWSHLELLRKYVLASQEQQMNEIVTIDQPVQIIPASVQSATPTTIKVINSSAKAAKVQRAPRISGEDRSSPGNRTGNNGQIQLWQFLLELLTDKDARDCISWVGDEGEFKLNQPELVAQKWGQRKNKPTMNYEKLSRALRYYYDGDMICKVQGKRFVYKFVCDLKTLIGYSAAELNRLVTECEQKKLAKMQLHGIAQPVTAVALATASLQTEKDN
# Procedure, shortened: as §1
# [3] = molecular target: T3, ERG (Homo sapiens, UniProt P11308 1-479)
# T3 sequence: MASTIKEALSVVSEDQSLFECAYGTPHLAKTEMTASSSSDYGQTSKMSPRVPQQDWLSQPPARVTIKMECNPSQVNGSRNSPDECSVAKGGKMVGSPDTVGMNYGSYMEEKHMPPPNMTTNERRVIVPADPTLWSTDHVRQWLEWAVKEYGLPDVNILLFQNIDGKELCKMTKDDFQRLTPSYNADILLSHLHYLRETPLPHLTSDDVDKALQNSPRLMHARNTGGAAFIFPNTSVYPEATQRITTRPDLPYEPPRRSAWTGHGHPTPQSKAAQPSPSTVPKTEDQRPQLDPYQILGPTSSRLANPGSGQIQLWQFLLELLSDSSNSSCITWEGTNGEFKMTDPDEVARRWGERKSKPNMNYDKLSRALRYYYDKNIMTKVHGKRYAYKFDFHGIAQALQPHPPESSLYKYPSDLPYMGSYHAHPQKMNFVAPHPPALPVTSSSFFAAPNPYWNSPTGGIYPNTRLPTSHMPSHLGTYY
# Procedure, shortened: as §1
# [4] = molecular target: ELF1 (Homo sapiens, UniProt P32519 1-619)
# Chain of ELF1 (P32519 whole entry): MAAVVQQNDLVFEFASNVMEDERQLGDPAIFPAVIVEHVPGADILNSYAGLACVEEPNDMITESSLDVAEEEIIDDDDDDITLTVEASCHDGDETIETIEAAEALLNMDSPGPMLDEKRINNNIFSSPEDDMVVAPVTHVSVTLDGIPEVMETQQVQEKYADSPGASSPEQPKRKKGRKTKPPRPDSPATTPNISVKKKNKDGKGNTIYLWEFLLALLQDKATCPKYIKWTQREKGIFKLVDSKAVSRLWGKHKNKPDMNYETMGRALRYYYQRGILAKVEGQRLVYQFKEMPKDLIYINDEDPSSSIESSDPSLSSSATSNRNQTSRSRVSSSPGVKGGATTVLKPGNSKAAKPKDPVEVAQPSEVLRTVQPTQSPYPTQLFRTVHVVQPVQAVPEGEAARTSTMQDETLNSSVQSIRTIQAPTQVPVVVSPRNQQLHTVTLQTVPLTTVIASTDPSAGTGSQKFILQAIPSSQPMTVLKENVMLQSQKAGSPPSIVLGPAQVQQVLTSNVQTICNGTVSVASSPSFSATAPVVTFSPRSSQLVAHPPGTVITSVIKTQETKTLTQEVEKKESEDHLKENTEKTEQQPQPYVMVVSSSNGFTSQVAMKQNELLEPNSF
# Procedure, shortened: as §1
# [5] = molecular target: SPIB (Homo sapiens, UniProt Q01892 1-262)
# Chain of SPIB (Q01892 whole entry): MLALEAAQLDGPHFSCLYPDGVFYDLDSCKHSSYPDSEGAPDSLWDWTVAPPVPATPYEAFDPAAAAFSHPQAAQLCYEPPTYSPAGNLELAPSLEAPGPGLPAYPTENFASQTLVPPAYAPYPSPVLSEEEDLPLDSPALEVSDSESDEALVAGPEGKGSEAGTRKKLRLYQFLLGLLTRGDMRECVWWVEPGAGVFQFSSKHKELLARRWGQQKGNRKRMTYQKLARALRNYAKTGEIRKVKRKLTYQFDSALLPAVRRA
# Procedure, shortened: as §1
# [6] = molecular target: ETV5 (Homo sapiens, UniProt P41161 1-510)
# Chain of ETV5 (P41161 whole entry): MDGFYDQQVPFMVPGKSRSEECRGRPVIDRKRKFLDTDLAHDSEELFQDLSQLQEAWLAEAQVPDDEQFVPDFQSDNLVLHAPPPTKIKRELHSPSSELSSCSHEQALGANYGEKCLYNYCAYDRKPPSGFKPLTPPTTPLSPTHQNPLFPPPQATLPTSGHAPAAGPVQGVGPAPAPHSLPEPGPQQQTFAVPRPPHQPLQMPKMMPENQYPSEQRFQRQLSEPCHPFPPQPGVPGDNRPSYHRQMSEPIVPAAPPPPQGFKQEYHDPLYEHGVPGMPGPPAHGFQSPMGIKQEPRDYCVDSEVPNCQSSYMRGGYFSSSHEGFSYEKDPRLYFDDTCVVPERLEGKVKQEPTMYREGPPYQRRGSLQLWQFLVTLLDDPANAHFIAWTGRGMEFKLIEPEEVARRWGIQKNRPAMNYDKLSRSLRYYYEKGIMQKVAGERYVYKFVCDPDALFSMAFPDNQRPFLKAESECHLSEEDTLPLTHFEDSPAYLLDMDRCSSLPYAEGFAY
# Procedure, shortened: as §1
# [7] = molecular target: ELF4 (Homo sapiens, UniProt Q99607 1-663)
# Chain of ELF4 (Q99607 whole entry): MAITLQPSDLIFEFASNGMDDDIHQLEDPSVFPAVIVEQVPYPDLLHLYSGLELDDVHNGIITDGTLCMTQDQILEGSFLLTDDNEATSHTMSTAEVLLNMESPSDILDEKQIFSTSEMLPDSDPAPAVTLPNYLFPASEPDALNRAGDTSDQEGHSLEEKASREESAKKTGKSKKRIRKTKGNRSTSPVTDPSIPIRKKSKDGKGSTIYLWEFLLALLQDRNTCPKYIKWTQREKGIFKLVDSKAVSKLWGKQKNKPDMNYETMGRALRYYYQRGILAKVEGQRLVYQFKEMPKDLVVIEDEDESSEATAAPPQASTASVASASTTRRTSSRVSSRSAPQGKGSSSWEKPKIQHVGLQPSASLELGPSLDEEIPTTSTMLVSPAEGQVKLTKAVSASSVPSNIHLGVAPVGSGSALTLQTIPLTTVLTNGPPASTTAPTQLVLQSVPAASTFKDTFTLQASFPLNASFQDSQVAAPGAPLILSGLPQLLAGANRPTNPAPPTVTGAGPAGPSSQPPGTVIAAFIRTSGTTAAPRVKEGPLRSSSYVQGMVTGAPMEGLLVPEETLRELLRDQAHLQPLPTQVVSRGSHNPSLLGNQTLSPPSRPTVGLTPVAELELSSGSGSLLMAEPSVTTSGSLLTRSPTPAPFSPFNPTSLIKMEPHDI
# Procedure, shortened: as §1
# [8] = molecular target: T4, ELK4 (Homo sapiens, UniProt P28324-2 1-405)
# T4 sequence: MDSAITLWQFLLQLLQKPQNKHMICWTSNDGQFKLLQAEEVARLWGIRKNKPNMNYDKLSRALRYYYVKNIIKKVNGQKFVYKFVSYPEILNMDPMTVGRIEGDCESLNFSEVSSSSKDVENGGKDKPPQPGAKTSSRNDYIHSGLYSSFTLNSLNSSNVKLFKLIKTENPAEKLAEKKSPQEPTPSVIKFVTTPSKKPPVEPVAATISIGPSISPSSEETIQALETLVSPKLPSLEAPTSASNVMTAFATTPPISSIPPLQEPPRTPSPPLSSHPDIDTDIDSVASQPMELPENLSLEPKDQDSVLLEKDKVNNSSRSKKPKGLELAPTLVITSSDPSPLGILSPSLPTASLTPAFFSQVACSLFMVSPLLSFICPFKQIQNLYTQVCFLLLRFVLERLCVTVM
# Procedure, shortened: as §1
# [9] = molecular target: ETV1 (Homo sapiens, UniProt P50549 1-477)
# Chain of ETV1 (P50549 whole entry): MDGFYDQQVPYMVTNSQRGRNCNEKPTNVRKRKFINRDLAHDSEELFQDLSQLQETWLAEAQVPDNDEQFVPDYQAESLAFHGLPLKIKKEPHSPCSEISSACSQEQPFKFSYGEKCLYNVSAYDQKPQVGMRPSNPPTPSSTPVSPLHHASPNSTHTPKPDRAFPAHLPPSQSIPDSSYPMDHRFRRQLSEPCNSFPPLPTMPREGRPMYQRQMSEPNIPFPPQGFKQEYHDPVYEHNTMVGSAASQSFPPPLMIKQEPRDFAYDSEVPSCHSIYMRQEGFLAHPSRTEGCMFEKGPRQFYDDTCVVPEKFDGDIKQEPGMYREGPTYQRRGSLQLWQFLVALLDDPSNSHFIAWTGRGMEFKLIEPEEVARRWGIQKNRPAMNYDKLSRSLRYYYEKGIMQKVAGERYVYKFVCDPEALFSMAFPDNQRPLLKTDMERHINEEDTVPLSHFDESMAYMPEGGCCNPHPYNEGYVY
# Procedure, shortened: as §1
# [10] = molecular target: T5, ERF (Homo sapiens, UniProt P50548 1-548)
# T5 sequence: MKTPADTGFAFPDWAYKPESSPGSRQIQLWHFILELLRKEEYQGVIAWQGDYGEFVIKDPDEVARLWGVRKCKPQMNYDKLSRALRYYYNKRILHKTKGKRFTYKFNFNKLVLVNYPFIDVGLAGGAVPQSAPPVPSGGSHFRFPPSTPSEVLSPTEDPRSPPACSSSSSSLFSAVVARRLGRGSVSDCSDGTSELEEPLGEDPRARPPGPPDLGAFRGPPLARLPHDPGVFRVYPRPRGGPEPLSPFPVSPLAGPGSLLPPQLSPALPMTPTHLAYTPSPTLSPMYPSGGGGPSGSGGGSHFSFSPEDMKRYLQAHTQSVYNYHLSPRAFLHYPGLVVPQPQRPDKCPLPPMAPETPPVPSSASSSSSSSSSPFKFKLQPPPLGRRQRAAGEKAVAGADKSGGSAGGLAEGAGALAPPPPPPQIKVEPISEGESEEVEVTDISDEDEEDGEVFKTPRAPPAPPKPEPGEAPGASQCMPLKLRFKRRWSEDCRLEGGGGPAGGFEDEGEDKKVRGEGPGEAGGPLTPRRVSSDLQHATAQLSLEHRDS
# Procedure, shortened: as §1
# [11] = molecular target: T6, ETV3L (Homo sapiens, UniProt Q6ZN32 1-361)
# T6 sequence: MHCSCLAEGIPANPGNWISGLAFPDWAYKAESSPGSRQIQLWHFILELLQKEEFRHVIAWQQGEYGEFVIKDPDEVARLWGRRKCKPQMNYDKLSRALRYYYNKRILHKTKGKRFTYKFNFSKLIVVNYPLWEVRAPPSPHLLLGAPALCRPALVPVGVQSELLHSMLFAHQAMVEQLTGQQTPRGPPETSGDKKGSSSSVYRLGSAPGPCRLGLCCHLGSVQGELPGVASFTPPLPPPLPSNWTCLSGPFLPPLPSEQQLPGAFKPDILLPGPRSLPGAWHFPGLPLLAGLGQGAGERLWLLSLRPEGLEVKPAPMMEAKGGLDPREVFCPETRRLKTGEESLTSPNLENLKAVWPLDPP
# Procedure, shortened: as §1
# [12] = molecular target: T7, ETS2 (Homo sapiens, UniProt P15036 1-469)
# T7 sequence: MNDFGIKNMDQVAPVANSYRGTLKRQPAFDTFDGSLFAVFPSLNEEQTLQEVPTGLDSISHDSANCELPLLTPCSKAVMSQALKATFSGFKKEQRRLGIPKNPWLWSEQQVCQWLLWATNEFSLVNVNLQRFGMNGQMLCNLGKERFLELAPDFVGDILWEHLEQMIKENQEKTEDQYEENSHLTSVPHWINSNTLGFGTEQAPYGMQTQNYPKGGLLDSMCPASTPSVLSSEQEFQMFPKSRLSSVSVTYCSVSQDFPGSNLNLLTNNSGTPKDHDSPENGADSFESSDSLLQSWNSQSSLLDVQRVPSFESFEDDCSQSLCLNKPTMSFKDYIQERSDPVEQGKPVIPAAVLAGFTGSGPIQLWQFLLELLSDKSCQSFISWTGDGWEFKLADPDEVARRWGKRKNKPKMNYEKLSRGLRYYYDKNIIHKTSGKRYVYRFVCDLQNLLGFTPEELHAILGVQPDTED
# Procedure, shortened: as §1
# [13] = molecular target: T8, ETV3 (Homo sapiens, UniProt P41162-2 1-143)
# T8 sequence: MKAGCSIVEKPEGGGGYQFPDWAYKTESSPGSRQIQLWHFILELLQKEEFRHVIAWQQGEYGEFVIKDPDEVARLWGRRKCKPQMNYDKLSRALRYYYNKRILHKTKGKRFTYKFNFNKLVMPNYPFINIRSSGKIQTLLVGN
# Procedure, shortened: as §1
# [14] = molecular target: ETV6 (Homo sapiens, UniProt P41212 1-452)
# Chain of ETV6 (P41212 whole entry): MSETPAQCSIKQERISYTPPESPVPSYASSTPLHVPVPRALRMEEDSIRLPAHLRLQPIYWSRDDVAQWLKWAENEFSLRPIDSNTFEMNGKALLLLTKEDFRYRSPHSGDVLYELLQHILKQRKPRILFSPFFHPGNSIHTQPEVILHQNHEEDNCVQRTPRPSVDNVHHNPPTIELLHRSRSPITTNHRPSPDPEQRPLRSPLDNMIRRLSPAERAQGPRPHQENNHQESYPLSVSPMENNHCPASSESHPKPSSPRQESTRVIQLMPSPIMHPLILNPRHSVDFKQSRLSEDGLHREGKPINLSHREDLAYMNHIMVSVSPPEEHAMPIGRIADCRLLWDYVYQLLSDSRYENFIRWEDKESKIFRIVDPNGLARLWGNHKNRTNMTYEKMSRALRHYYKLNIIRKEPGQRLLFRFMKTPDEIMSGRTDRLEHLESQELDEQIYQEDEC
# Procedure, shortened: as §1
sequence,measurement,setting,value
GCAATC,binding signal,[1],"1.05 fold enrichment (6-mer frequency, TF over GST control)"
same,binding signal,[2],"1.04 fold enrichment (6-mer frequency, TF over GST control)"
same,binding signal,[3],"1.03 fold enrichment (6-mer frequency, TF over GST control)"
same,binding signal,[4],"1.09 fold enrichment (6-mer frequency, TF over GST control)"
same,binding signal,[5],"1.05 fold enrichment (6-mer frequency, TF over GST control)"
same,binding signal,[6],"1.06 fold enrichment (6-mer frequency, TF over GST control)"
same,binding signal,[7],"1.02 fold enrichment (6-mer frequency, TF over GST control)"
same,binding signal,[8],"1.07 fold enrichment (6-mer frequency, TF over GST control)"
same,binding signal,[9],"1.06 fold enrichment (6-mer frequency, TF over GST control)"
same,binding signal,[10],"1.03 fold enrichment (6-mer frequency, TF over GST control)"
same,binding signal,[11],"1.01 fold enrichment (6-mer frequency, TF over GST control)"
same,binding signal,[12],"1.04 fold enrichment (6-mer frequency, TF over GST control)"
same,binding signal,[13],"1.06 fold enrichment (6-mer frequency, TF over GST control)"
same,binding signal,[14],"1.11 fold enrichment (6-mer frequency, TF over GST control)"
